These results are taken from PubChem BioAssay AID1578 (Sanford-Burnham Center for Chemical Genomics, 2009).

The structures appear in SMILES notation. About 3,000 (1%) of roughly 290,000 compounds were called active. No stated cut-off is given here; in the data, active means inhibition mostly above about 36% (no sharp cut-off); inactive means mostly below about 34%. This excerpt belongs to a sample that is enriched for actives.

This assay in a line: inhibition of NOD1-driven NF-kB reporter – cell-based, luminescence, uHTS, primary screen (AID 1578).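 Further: HEK-293T reporter cells stimulated with the NOD1 agonist gamma-tri-DAP.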 The settings on record: NOD1-driven NF-kB luciferase reporter cells, at 4 µM, active compounds read high. On the technique in general: Reporter assays use an easily measured gene product as a stand-in for the process of interest.
In the case of `c1ccc2c(c1)CCN(c1ncnc3nc[nH]c13)C2`, the inhibition (as a rule, the relative decrease from the control value, in per cent) is -40.8% (inactive). The same measure for `Cc1n(Cc2ccccc2)c2ccccc2[n+]1Cc1ccccc1`: 19.4% (inactive); for `Cc1cc([N+](=O)[O-])nn1CCCC(=O)Nc1ccc(Cl)cc1Cl`: -21% (inactive); for `COc1ccc(C(=O)/C=C/C(=O)N(CC(=O)NCCC(C)C)Cc2cccs2)c(O)c1`: 86.8% (active).

Take `CNC(=O)CSc1nc2cc(S(=O)(=O)Nc3ccc(OC)cc3)ccc2o1`: the inhibition is -1.2% (inactive). The same measure for `CCCCCCCn1c(NC(=O)CC)nc2ccccc21`: 109% (active). The same measure for `O=C(O)c1ccc(N/N=C/c2ccc(-c3ccccc3)cc2)cc1`: -27% (inactive); for `COc1cc(-c2cc(C(=O)Nc3cccc(C(C)=O)c3)c3ccccc3n2)cc(OC)c1OC`: 63.6% (active). For `CCOC(=O)C1CCN(S(=O)(=O)c2cccc3nonc23)CC1`, the inhibition was -27.8% (inactive). With `COc1ccc2c(c1OC)C(=O)N(c1cccc(C(F)(F)F)c1)C2` the figure was -67.5% (inactive); with `COc1ccc(NC(=O)CCCn2cnc3ccccc3c2=O)cc1`, 9% (inactive). As to `COc1ccc(N(C(=O)c2ccco2)C(C(=O)NC2CCCC2)c2cccs2)c(OC)c1` (stereo not given), the inhibition is -2.6% (inactive). As for `CC(C)(C)c1ccc(C(=O)c2c[nH]c(C(=O)NCCCN3CCOCC3)c2)cc1`, the inhibition is -19.7% (inactive). The same measure for `O=C1c2ccccc2-c2c1cccc2C(=O)N1CCCCC1`: -12.6% (inactive); for `COc1ccc(C(=O)C(CN2CCCC2)c2ccccc2)cc1` (stereo not given): 78.7% (active); for `O=C(NCC(O)c1ccc([N+](=O)[O-])cc1)Nc1ccccc1` (stereo not given): -4.6% (inactive). The same measure for `CCOC(=O)N1CCC(NC(=O)c2ccc3c(c2)N=C(CC)c2ccccc2S3)CC1`: 20.2% (inactive). With `CC(NC(=O)c1ccc2nc[nH]c2c1)c1ccccc1` (stereo not given) the figure was -33.6% (inactive); with `Cc1cc(C)c2sc(N(CCN(C)C)C(=O)c3ccc4ccccc4c3)nc2c1`, -10.4% (inactive); with `Cc1ccc(S(=O)(=O)N/N=C/c2c[nH]c3ccccc23)cc1`, 62.4% (active).

Consider `Cc1noc(NC(=O)c2cccc(C(F)(F)F)c2)c1Cl`, for which the inhibition is -5.6% (inactive). With `ClC(/C=N/n1cnnc1)=C/c1ccccc1` the figure was 1.7% (inactive). As to `COc1ccc(N2CCN(C(=O)CSc3nnc4c(C)cc5ccccc5n34)CC2)cc1`, the inhibition was -15.6% (inactive). Regarding `Cc1ccc2[nH]c3c(c2c1)CCCC3C(N)=O` (stereo not given), the inhibition was -44.3% (inactive). The same measure for `CC1=CC(C)(C)N2C(=O)C3(C(C#N)=C(N)Oc4cc(C)oc(=O)c43)c3cccc1c32` (stereo not given): -1.1% (inactive).
